A selection: hits, their analogues and other compounds. The true share with any hit is near 19%.
ELG1 repair inh: ELG1-dependent DNA repair inhibition | HEK293T ELG1-luciferase reporter, luminescence, 16 h; DNA damage induced by 5-fluorouridine | Potency, µM (doses to about 46.1 µM), for the others: at the top dose activity change, negative = inhibition, usual class: inhibitors | 2.3% of 330,000 active; note: potency is the fitted concentration of half-maximal effect; nearly all actives have a fitted effect of over 55% in size
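Luminescence from the luciferase reporter, measured 30 min after ONE-Glo reagent at room temperature, was the read-out. Beforehand, 2,000 cells per well were exposed for 16 hr at 37 °C to 5-fluorouridine together with compound or vehicle.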
HT1080NT lethal: kills 2HG-producing HT-1080-NT fibrosarcoma cells. HT-1080-NT fibrosarcoma viability, CellTiter-Glo ATP luminescence, 48 h. Potency, µM (highest dose often 46.1 µM), for the others: at the highest dose activity, negative = less viability, usual class: cytotoxic. 1.6% of 360,000 active;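 note: NT is the 2HG producing partner of a matched IDH1 knockdown line; potency is the fitted concentration of half-maximal effect; 0% = DMSO-treated cells and -100% = media-only wells without cells; nearly all actives have a fitted effect of over 55% in size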
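Viability of the 2HG-overproducing fibrosarcoma line after 48 hours of compound exposure at 37 degrees C was determined by luminescence with CellTiter-Glo, and concentration-effect curves were then fitted and categorized.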
HT1080 IDH1KD tx: HT-1080 IDH1 knockdown cell toxicity (counter line); HT-1080 IDH1 knockdown viability, ATP luminescence, 48 h; Potency, µM (series often up to 46.1 µM), for the others: at the top dose activity, negative = toxicity, most hits filed as cytotoxic; 2% of 360,000 active; AID 686971;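 note: potency is the fitted concentration of half-maximal effect; 0% = DMSO wells and -100% = cell-free medium wells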
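Luminescent ATP read-out (CellTiter-Glo, 10 min at room temperature) after 48 h compound exposure at 37 °C gave viability of IDH1-knockdown HT-1080 cells. Activity was normalised to DMSO and cell-free wells, then fitted as concentration-response curves.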
IL-1B inflam inh: blocks inflammasome-driven IL-1 beta release. THP-1 LPS/ATP IL-1B secretion, AlphaLISA, 16 h; active compounds read low. activity change, % at 57.5 µM. 4.7% of 360,000 active; in the data active = activity change below about -50%; inconclusive = mostly about -30% to -49%
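Secreted IL-1B measured by AlphaLISA bead assay after 16 h compound exposure of THP-1 cells; compounds (final up to 57.5 uM) added 1 h before LPS (250 ng/mL) and ATP (1.25 mM) stimulation; lower signal means less secretion.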
TDP1 cell noCPT: qHTS for Inhibitors of human tyrosyl-DNA phosphodiesterase 1 (TDP1): qHTS in cells in absence of CPT; Potency, µM (series often up to 46.2 µM), for inactives: at the highest dose activity change, negative = growth inhibition, hits mostly inhibitors; DT40 Tdp1-/- hTDP1 cells, no CPT, ATP luminescence, 48 h; 15% of 420,000 active; note: potency is the fitted concentration of half-maximal effect; nearly all actives have a fitted effect of over 55% in size
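Growth kinetics read by CellTiter-Glo luminescence after ≥48 hr at 37 °C. Cells: DT40 Tdp1-/- stably carrying human TDP1, 400 per well, compound exposure in the absence of CPT (DMSO vehicle).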
DT40 TDP1 CPT: DT40-hTDP1 cell growth loss with CPT | chicken DT40 Tdp1-/-;hTDP1 cells + 20 nM CPT, ATP luminescence, 48 h | Potency, µM (titrated, usually from 46.2 µM), for inactives: top-dose activity change, negative = growth inhibition, usual class: inhibitors | 12% of 420,000 active | AID 686979; note: potency is the fitted concentration of half-maximal effect; nearly all actives have a fitted effect of over 55% in size
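Chicken DT40 Tdp1-/- cells stably complemented with human TDP1 were seeded at 400 cells/well in medium containing 20 nM camptothecin, exposed to pin-transferred compounds, and grown at 37 °C for at least 48 hr. Viability was read as ATP luminescence.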
The depositor's hits bear a star; ? = inconclusive; . = no result given; [ ] = another dose, or the depositor's remark. Unless noted, calls come from the whole dose curve; as a rule, active = well fitted curve in the direction sought with a large enough effect; inconclusive = small, poorly fitted or top-dose-only effect, or another doubt; inactive = no such curve, though single readings can be large; an effect the other way counts as inactive or inconclusive. Unless noted, % is set by controls: 0 for no effect and ±100 for the full control effect.

SMILES | ELG1 repair inh | HT1080NT lethal | HT1080 IDH1KD tx | IL-1B inflam inh | TDP1 cell noCPT | DT40 TDP1 CPT
COC(=O)C1=C(C)NC(=O)C1(NC(=O)c1cc(OC)c(OC)c(OC)c1)C(F)(F)F (centres undefined) | . | . | . | . | 4% | 0%
CCCCN(CC)CCCNC(=O)c1cc2c(=O)[nH]c3ccccc3c2s1 | 14% | ? | ? | -73* | 23µM* | ?
O=S(OCCN1CCCC1)C(c1ccccc1)c1ccccc1 (centres undefined) | . | -23% | ? | -90* | ? | ?
C=CCn1c(C)cc(C(=O)CSc2nnc3n(CCC)c(=O)c4ccccc4n23)c1C | . | -1% | 20% | 5 | 18µM* | 21µM*
Cc1cccc(CN2CCN(C(=O)c3cccc4ccccc34)CC2)c1 | ? | 0% | -17% | -25 | ? | 16µM*
O=C(O)C1C2C=CC(O2)C1C(=O)Nc1ccc(S(=O)(=O)Nc2ccccc2)cc1 (centres undefined) | -6% | 2% | ? | 0 | ? | 15µM*
CCOC(=O)c1c(NC(=O)C(C)Sc2nnc(C)c(=O)[nH]2)sc2c1CCCC2 (centres undefined) | -1% | -2% | -10% | 30 | -17% | 2%
CC(O)(c1cccnc1)c1nc(-c2cccc(C(F)(F)F)c2)cs1 (centres undefined) | . | 23µM* | ? | -7 | 15µM* | 18µM*
CCCOC(=O)c1ccc(NC(=O)C(=O)NCCN(CC)CC)cc1 | 23% | 11% | 14% | 7 | -20% | -19%
Nc1nc(N)nc(-c2cc(O)ccc2O)n1 | 1.2µM* | -2% | 0% | ? | 5.8µM* | 8.2µM*
O=C(COc1ccccc1Cl)Nc1ccc2nc(SCC(=O)N3CCOCC3)sc2c1 | . | . | . | . | 4.1µM* | ?
COc1ccc(-c2c(C#N)c(SCC(=O)Nc3ccc(Br)cc3)nc(C)c2C(=O)Nc2ccccc2)cc1 | . | . | . | . | 16% | 12%
CNCCN(C)c1nc(-c2cccs2)nc2ccccc12 | . | ? | ? | . | 22µM* | ?
CCC(O)c1nc2ccccc2n1Cc1cccc(Cl)c1 (centres undefined) | . | . | . | . | 18µM* | ?
O=C(CSc1nc2ccccc2nc1N1CCCC1)Nc1ccc(Cl)cc1 | 3% | -18% | -1% | 11 | 26µM* | ?
O=C(COC(=O)CSc1ccc(F)cc1)NC1CCCCCC1 | 13% | 1%[9.24 µM] | 0% | 37 | -6% | ?
COc1ccc(CNCCC2(Cc3ccccc3)CC(C)N(C)CC2C)cc1OC (centres undefined) | 8% | -26% | ? | -61* | 15µM* | ?
CCC(C)c1ccc(NC(=O)COC(=O)c2nc3nccc(C)n3n2)cc1 (centres undefined) | ? | 5% | 6% | -3 | ? | -16%
CCn1c(CNC(C)=O)nnc1SCC(=O)c1ccc(Br)cc1 | 5% | 13µM* | ? | 0 | -15% | -21%
Cc1oc2c(cc(NS(=O)(=O)c3ccc(Cl)cc3)c3ccccc32)c1C(=O)O | -2% | -25% | -18% | 36 | -10% | ?
Cc1ccc(-n2ncc(C(=O)Nc3cc(Cl)cc(Cl)c3)c2C2CCNCC2)cc1C | ? | ? | 21µM* | -19 | ? | ?
Cc1noc(C)c1-c1nccc(NCc2cccnc2)n1 | . | . | . | . | -1% | 6%
c1ccc(-c2nnc(-c3ccccn3)c(-c3ccccn3)n2)nc1 | 2% | -24% | -24% | 11 | ? | ?
COC(=O)Oc1nsnc1N1CCOCC1 | ? | 0% | 0% | ? | ? | 23µM*
C[C@@H]1CN([C@@H](C)CO)C(=O)c2cccc(NC(=O)c3nc4ccccc4s3)c2O[C@@H]1CN(C)CC1CC1 | 25% | -9% | -20% | 0 | ? | ?
SMILES | ELG1 repair inh | HT1080NT lethal | HT1080 IDH1KD tx | IL-1B inflam inh | TDP1 cell noCPT | DT40 TDP1 CPT
CC(C)(C)OC(=O)N1CCC(C(=O)Nc2cccc(C(=O)NCc3ccccc3)c2)CC1 | . | -16% | -19% | 12 | 21µM* | 23µM*
COc1ccc2nc(C)cc(NCc3cccc(C(F)(F)F)c3)c2c1 | -13% | 23µM* | 16µM* | -96* | 13µM* | 15µM*
COc1ccc(C(=O)OCc2cc(=O)n3nc(C4CC4)sc3n2)cc1OC | . | . | . | . | -15% | -18%
C(=N\Nc1nc(Nc2ccccc2)nc(Nc2ccccc2)n1)/c1cccnc1 | 6.5µM* | -28% | -24% | -13 | 10µM* | 16µM*
Cn1c(SCC2CCCO2)nnc1C1CCN(Cc2ccccc2O)CC1 (centres undefined) | . | . | . | . | -5% | 9%[9.04 µM]
CN1/C(=C\C=N\NC(=O)c2ccc(O)cc2)C(C)(C)c2ccccc21 | ? | -15% | -25% | -6 | 18µM* | 21µM*
COc1ccc(CNC(=O)c2cc3cccc(O)c3oc2=N)cc1 | 9% | -3% | -3% | ? | -24% | ?
COCC(=O)N1CCC2(CC1)CN(C(=O)Nc1cccc(C#N)c1)C2 | . | . | . | . | 5% | 13%
COc1ccc(CN=Cc2[nH]c3ccc(Br)c(Cl)c3c2O)cc1 | 0% | ? | 10µM* | 29 | ? | ?
COC(=O)c1ccccc1NC(=O)NC1CCC(C)CC1 (centres undefined) | ? | 10% | 9% | ? | 18µM* | -4%
NC(=O)c1cc(N2C(=O)C=CC2=O)ccc1Cl | 15% | ? | 16µM* | 0 | 16µM* | 13µM*
COc1cc2ccccc2cc1C(=O)Nc1ccc(N2CCN(C(=O)C(C)C)CC2)cc1 | ? | 18% | 0% | 2 | 10µM* | 16µM*
C#CCOCCOCCOCCNc1nc(N2CCN(C(=O)CCCCCCCCCCNC(=O)[C@H](CCC(=O)O)n3cc(CCCCCN)nn3)CC2)nc(N2CCN(C(=O)CCCCCCCCCCNC(=O)[C@@H]([C@H](C)O)n3cc(C)nn3)CC2)n1 | ? | -4% | 1% | ? | -5% | -2%
C=CCNC(=O)/C(C#N)=C/c1ccccc1Cl | ? | -18% | 3% | -58* | ? | ?
Cc1ccccc1-n1c(SCC(=O)c2cc(C)n(C)c2C)nnc1-c1ccncc1 | 11µM* | -1% | -1% | -3 | ? | ?

Bioassay records (PubChem BioAssay)
